# Assay results reported in PubChem BioAssay.
# The source made the active and inactive calls.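 How the source made its calls, unless noted: active means normalized viability below 100% at a tested concentration; inactive means the rest.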
# Assays:
# [1] = kinase inhibitors against Plasmodium liver-stage infection, cell-based, known kinase inhibitor set, luminescence, hepatoma host viability (AID 624392; call rule not given here;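 further: infected cells incubated roughly two days before readout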); conditions: Plasmodium liver stage in hepatoma cells, luciferase luminescence, concentration not given here; liver cell % of control: measured here: host liver cell viability; parasite % of control: stronger effect = lower value
# [2] = modulators of glucocorticoid suppression of NF-kB, cell-based, luciferase, IL-1B stimulus, dexamethasone (AID 624486; call rule not given here;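 on percent of negative control (+Dex): 100% = mean signal of vehicle control wells on the plate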); conditions: NF-kB luciferase reporter, IL-1B + dexamethasone, luminescence; percent of negative control (+Dex): actives lie on both sides, concentration not given here; z-score: measured here: IL-1B alone, no Dex
# [3] = kinase inhibitors altering Pseudomonas killing of worms, whole organism (AID 651566; call rule not given here;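 further: tested at 14 µM; sign flipped so higher z means a lower ratio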); conditions: C. elegans killed by P. aeruginosa, survival ratio
# [4] = activators of macrophage pro-inflammatory response, cell-based, murine, luminescence (AID 652131; call rule not given here); conditions: murine macrophage pro-inflammatory reporter, stronger effect = higher value
# [5] = survival rescue of mitochondrial mutant cells in low glucose, primary screen, MELAS cybrids, Rieske KO mouse fibroblasts, CellTiter-Glo (AID 1508586;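 active means mean z-score across replicates of 1.96 or higher in either the MELAS or the Rieske mutant cell line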;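 further: z relative to plate mean and SD of compound and empty wells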)
# [6] = ovarian cancer cell viability with rucaparib, profiling panel, oncology-focused library, rucaparib conditional (AID 1508598); conditions: patient-derived ovarian cancer cells, CellTiter-Glo viability, 144 h, stronger effect = lower value
# [7] = viability rescue of complex I mutant cybrids, primary screen, cell-based, galactose medium, ATP luminescence (AID 1645843;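 active means z-score of at least 1.8 in each of two replicates, scored against plate mean and spread of sample wells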;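 further: positive z means more ATP and so rescue of galactose-driven cybrid death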); conditions: complex I mutant cybrid cells, 72 h, stronger effect = higher value
# [8] = MELAS cybrid survival, CellTiter-Glo 48 h, stronger effect = higher value
# [9] = Rieske KO mouse fibroblast survival, CellTiter-Glo 72 h
# [10] = at 0.000305 µM, OCI-C5x cells, with rucaparib 10 µM, 100% = cells with rucaparib alone
# [11] = at 0.000305 µM, OCI-C5x cells, without rucaparib
# [12] = at 0.000305 µM, OCI-P5x cells, with rucaparib 20 µM, 100% = cells with rucaparib alone
# [13] = at 0.000305 µM, OCI-P5x cells, without rucaparib
# [14] = at 0.00122 µM, OCI-C5x cells, with rucaparib 10 µM, 100% = cells with rucaparib alone
# [15] = at 0.00122 µM, OCI-C5x cells, without rucaparib
# [16] = at 0.00122 µM, OCI-P5x cells, with rucaparib 20 µM, 100% = cells with rucaparib alone
# [17] = at 0.00122 µM, OCI-P5x cells, without rucaparib
# [18] = at 0.00488 µM, OCI-C5x cells, with rucaparib 10 µM, 100% = cells with rucaparib alone
# [19] = at 0.00488 µM, OCI-C5x cells, without rucaparib
# [20] = at 0.00488 µM, OCI-P5x cells, with rucaparib 20 µM, 100% = cells with rucaparib alone
# [21] = at 0.00488 µM, OCI-P5x cells, without rucaparib
# [22] = at 0.0195 µM, OCI-C5x cells, with rucaparib 10 µM, 100% = cells with rucaparib alone
# [23] = at 0.0195 µM, OCI-C5x cells, without rucaparib
# [24] = at 0.0195 µM, OCI-P5x cells, with rucaparib 20 µM, 100% = cells with rucaparib alone
# [25] = at 0.0195 µM, OCI-P5x cells, without rucaparib
# [26] = at 0.0781 µM, OCI-C5x cells, with rucaparib 10 µM, 100% = cells with rucaparib alone
# [27] = at 0.0781 µM, OCI-C5x cells, without rucaparib
# [28] = at 0.0781 µM, OCI-P5x cells, with rucaparib 20 µM, 100% = cells with rucaparib alone
# [29] = at 0.0781 µM, OCI-P5x cells, without rucaparib
# [30] = at 0.313 µM, OCI-C5x cells, with rucaparib 10 µM, 100% = cells with rucaparib alone
# [31] = at 0.313 µM, OCI-C5x cells, without rucaparib
# [32] = at 0.313 µM, OCI-P5x cells, with rucaparib 20 µM, 100% = cells with rucaparib alone
# [33] = at 0.313 µM, OCI-P5x cells, without rucaparib
# [34] = at 1.25 µM, OCI-C5x cells, with rucaparib 10 µM, 100% = cells with rucaparib alone
# [35] = at 1.25 µM, OCI-C5x cells, without rucaparib
# [36] = at 1.25 µM, OCI-P5x cells, with rucaparib 20 µM, 100% = cells with rucaparib alone
# [37] = at 1.25 µM, OCI-P5x cells, without rucaparib
# [38] = at 5 µM, OCI-C5x cells, with rucaparib 10 µM, 100% = cells with rucaparib alone
# [39] = at 5 µM, OCI-C5x cells, without rucaparib
# [40] = at 5 µM, OCI-P5x cells, with rucaparib 20 µM, 100% = cells with rucaparib alone
# [41] = at 5 µM, OCI-P5x cells, without rucaparib
compound,measurement,setting,value
Cc1cccc(Nc2ncc(-c3ccccc3)o2)c1,liver cell % of control,[1],79.5%
same,parasite % of control,[1],180% (inactive)
same,percent of negative control (+Dex),[2],272% (active)
same,z-score,[2],15.2
same,z-score,[3],-1.25 (inactive)
same,z-score,[4],1.33 (inactive)
same,z-score,[5]; [8],0.673 (inactive)
same,z-score,[5]; [9],-0.569
COc1cccc(Nc2nccc(-c3cnn4ncccc34)n2)c1,liver cell % of control,[1],85.6%
same,parasite % of control,[1],13.4% (inactive)
same,percent of negative control (+Dex),[2],3% (active)
same,z-score,[2],-9.21
same,z-score,[3],0.695 (inactive)
same,z-score,[4],-1.68 (inactive)
same,z-score,[5]; [8],0.875 (inactive)
same,z-score,[5]; [9],1.18
Cc1cc2c(C(=O)NC[C@H](C)c3ccccc3)c(O)c(O)cc2c(O)c1-c1c(C)cc2c(C(=O)NC[C@H](C)c3ccccc3)c(O)c(O)cc2c1O,viability,[6]; [10],120% (inactive)
same,viability,[6]; [11],108% (inactive)
same,viability,[6]; [12],99.3% (active)
same,viability,[6]; [13],89.3% (active)
same,viability,[6]; [14],132% (inactive)
same,viability,[6]; [15],116% (inactive)
same,viability,[6]; [16],98.5% (active)
same,viability,[6]; [17],89.2% (active)
same,viability,[6]; [18],128% (inactive)
same,viability,[6]; [19],110% (inactive)
same,viability,[6]; [20],97.9% (active)
same,viability,[6]; [21],91.4% (active)
same,viability,[6]; [22],124% (inactive)
same,viability,[6]; [23],116% (inactive)
same,viability,[6]; [24],102% (inactive)
same,viability,[6]; [25],91.3% (active)
same,viability,[6]; [26],122% (inactive)
same,viability,[6]; [27],110% (inactive)
same,viability,[6]; [28],105% (inactive)
same,viability,[6]; [29],95.4% (active)
same,viability,[6]; [30],119% (inactive)
same,viability,[6]; [31],106% (inactive)
same,viability,[6]; [32],96.3% (active)
same,viability,[6]; [33],93.3% (active)
same,viability,[6]; [34],123% (inactive)
same,viability,[6]; [35],106% (inactive)
same,viability,[6]; [36],99.6% (active)
same,viability,[6]; [37],91.3% (active)
same,viability,[6]; [38],15.2% (active)
same,viability,[6]; [39],17.1% (active)
same,viability,[6]; [40],2.71% (active)
same,viability,[6]; [41],9.17% (active)
C[C@H]1C[C@H]2[C@@H]3CCC4=CC(=O)C=C[C@]4(C)[C@@H]3C(=O)C[C@]2(C)[C@]1(O)C(=O)CO,viability,[6]; [10],114% (inactive)
same,viability,[6]; [11],123% (inactive)
same,viability,[6]; [12],96.8% (active)
same,viability,[6]; [13],119% (inactive)
same,viability,[6]; [14],118% (inactive)
same,viability,[6]; [15],124% (inactive)
same,viability,[6]; [16],105% (inactive)
same,viability,[6]; [17],116% (inactive)
same,viability,[6]; [18],110% (inactive)
same,viability,[6]; [19],119% (inactive)
same,viability,[6]; [20],96.6% (active)
same,viability,[6]; [21],119% (inactive)
same,viability,[6]; [22],113% (inactive)
same,viability,[6]; [23],122% (inactive)
same,viability,[6]; [24],103% (inactive)
same,viability,[6]; [25],122% (inactive)
same,viability,[6]; [26],109% (inactive)
same,viability,[6]; [27],122% (inactive)
same,viability,[6]; [28],102% (inactive)
same,viability,[6]; [29],125% (inactive)
same,viability,[6]; [30],111% (inactive)
same,viability,[6]; [31],125% (inactive)
same,viability,[6]; [32],100% (inactive)
same,viability,[6]; [33],126% (inactive)
same,viability,[6]; [34],125% (inactive)
same,viability,[6]; [35],129% (inactive)
same,viability,[6]; [36],108% (inactive)
same,viability,[6]; [37],130% (inactive)
same,viability,[6]; [38],119% (inactive)
same,viability,[6]; [39],148% (inactive)
same,viability,[6]; [40],112% (inactive)
same,viability,[6]; [41],125% (inactive)
CC(=O)c1cccc(-c2cc3c(n(CC=C(C)C)c2=O)CCN(Cc2cnc(N(C)C)s2)C3)c1,z-score,[5]; [8],-0.385 (inactive)
same,z-score,[5]; [9],0.11
same,z-score,[7],0.475 (inactive)
COC(=O)Nc1nc2ccc(Sc3ccc(NC(=O)Nc4cc(C(F)(F)F)ccc4F)cc3)cc2[nH]1,liver cell % of control,[1],136%
same,parasite % of control,[1],195% (inactive)
same,percent of negative control (+Dex),[2],96.5% (inactive)
same,z-score,[2],-0.175
same,z-score,[3],-0.56 (inactive)
same,z-score,[4],1.3 (inactive)
same,z-score,[5]; [8],-0.309 (inactive)
same,z-score,[5]; [9],-0.32
NC(=O)Cc1ccccc1Oc1nccc(-c2c(-c3ccc(F)cc3)ncn2C2CCNCC2)n1,liver cell % of control,[1],110%
same,parasite % of control,[1],160% (inactive)
same,percent of negative control (+Dex),[2],105% (inactive)
same,z-score,[2],0.475
same,z-score,[3],-0.78 (inactive)
same,z-score,[4],0.598 (inactive)
same,z-score,[5]; [8],-0.586 (inactive)
same,z-score,[5]; [9],-0.373
